The text below walks through data of PubChem BioAssay (EPA / NIEHS).

Experiment [1] is described as follows: ACEA_AR_agonist_AUC_viability: ACEA Biosciences xCELLigence Real-Time Cell Analysis on Androgen Receptor Agonism for Viability (AID 2283775).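 For AC50: viability read 80 hours after compound addition.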 Put shortly:
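22Rv1 cells; impedance growth kinetics; 8-pt 1:4 dilutions from 100 uM top final, ≤0.5% DMSO; n = 2; 80 h read; AUC viability, loss-of-signal vs DMSO.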

The nature of experiment [2]: ACEA_AR_antagonist_AUC_viability: ACEA Biosciences xCELLigence Real-Time Cell Analysis on Androgen Receptor Antagonism for Viability (AID 2283776).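 Note: 22Rv1 human prostate cancer cells growing on impedance electrode plates; hits lower the growth signal relative to DMSO meaning cytotoxicity.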 Put shortly: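 Impedance read-out (RT-CES): area under growth curve at 80 h post-dose, loss of signal scored vs DMSO baseline. 22Rv1 cells; 8-pt 1:4 series, top 100 uM final, ≤0.5% DMSO; biological duplicate.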
The target of experiment [3] is Luciferin 4-monooxygenase (Photinus pyralis) (UniProt P08659). As to the kind of experiment: CCTE_Simmons_QuantiLum_inhib_2: CCTE's Firefly Luciferase Inhibition Assay, Simmons Lab (AID 2283767).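 For AC50: potency for inhibitors that lower luciferase luminescence relative to DMSO.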 Summed up: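 Eight test concentrations, 5 nM up to 87.5 uM final, preincubated 30min at 37C in the dark with purified luciferase (0.5% DMSO final). Detection reagent (150uM D-luciferin, 147uM dATP, 75uM CoA, pH 7.8) injected per well before kinetic luminescence read; three replicates.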

Experiment [4] deals with AR (gene 367) (UniProt P10275). The experiment is described as follows: ACEA_AR_antagonist_80hr: ACEA Biosciences xCELLigence Real-Time Cell Analysis on Androgen Receptor Antagonism for Proliferation (AID 2283787).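 Note: 22Rv1 human prostate cancer cells with growth followed by electrical impedance; hits lower the impedance growth signal relative to DMSO.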 Put shortly: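 Impedance-based real-time growth of 22Rv1 prostate cells, read 80 h after dosing. Eight concentrations, 1:4 series, top 100 uM final (0.5% DMSO), n = 2; signal decrease scored against DMSO.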

Experiment [5] can be described thus: ACEA_ER_AUC_viability: ACEA Biosciences xCELLigence Real-Time Cell Analysis on Estrogen Receptor Agonism for Viability (AID 2283782).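 Note: hit means loss of impedance signal meaning reduced cell growth or viability.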 Summed up: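 Viability endpoint: reduced impedance area under the curve relative to DMSO, recorded by real-time electrode sensing over ~80 h of continuous exposure. Duplicate plates of T47D in hormone-depleted medium; eight concentrations, 1:4 dilutions, 100 uM maximum.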

Experiment [6] concerns the target AR (gene 367) (UniProt P10275). The experiment is described as follows: ACEA_AR_agonist_80hr: ACEA Biosciences xCELLigence Real-Time Cell Analysis on Androgen Receptor Agonism for Proliferation (AID 2283783).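 Note: hits increase impedance growth signal above DMSO baseline.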 Summed up: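 Eight concentrations, 1:4 serial dilution from a 100 uM final top, in biological duplicate. Impedance-based real-time growth of 22Rv1 cells after overnight baseline, recorded hourly and read at 80 hours. Controls: testosterone, MG132, assay media.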

In experiment [7] the test system is zebrafish Estrogen Receptor (ESR2B), gene 317733. The experiment is described as follows: ATG_zfER2b_XSP1: Attagene TRANS-FACTORIAL Multi-Species (XSP1) HepG2 Assay for zebrafish Estrogen Receptor (ESR2B) (AID 2283773). Summed up: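 Medium contained 3 nM 6-alpha-fluorotestosterone. Reporter mRNA induction by exogenous zebrafish ER2b-Gal4 chimera was read 24 h post-dose in transiently transfected HepG2 cells, using RT-PCR, fluorescent labelling, HpaI digestion and capillary electrophoresis.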

Experiment [8] has as its system frog Estrogen Receptor (ESR2), gene 100174814. The experiment is described as follows: ATG_frER2_XSP1: Attagene TRANS-FACTORIAL Multi-Species (XSP1) HepG2 Assay for frog Estrogen Receptor (ESR2) (AID 2283774). Summed up:
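Reporter mRNA from a multiplexed TRANS system, measured by RT-PCR with fluorescent labelling and capillary electrophoresis, 24 hours after chemical exposure. Human HepG2 liver cells carried exogenous frog ER-Gal4 chimera; medium included 3 nM 6-alpha-fluorotestosterone; increases versus DMSO analysed.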

Experiment [9] deals with Estrogen receptor beta (Homo sapiens) (UniProt Q92731). The experiment is described as follows: ATG_hERb_XSP1: Attagene TRANS-FACTORIAL Multi-Species (XSP1) HepG2 Assay for human Estrogen Receptor (ESR2) (AID 2283788). Summed up: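 HepG2 cells transiently transfected with multiplexed GAL4-UAS reporter units carrying chimeric human ERβ-Gal4; 24 h compound exposure with 3 nM 6-alpha-fluorotestosterone present. Reporter mRNA quantified by RT-PCR, FAM labelling and capillary electrophoresis; gain-of-signal fitted versus DMSO.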

Experiment [10] in a line: ATG_M_06_XSP1: Attagene TRANS-FACTORIAL Multi-Species (XSP1) HepG2 Assay for M06 Transcription Factor (Internal Marker) (AID 2283790). Summed up:
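This background-control readout tracks M06 reporter mRNA, measured by RT-PCR and capillary electrophoresis. HepG2 cells transiently carrying the GAL4-UAS reporter panel were dosed for 24 h with 3 nM 6-alpha-fluorotestosterone added for partial AR stimulation; increases were scored relative to DMSO.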

Experiment [11] in a line: STM_H9_NormalizedViability: Cytotoxicity Assessment at 120 hours in the Stemina devTOX quickPredict H9 human embryonic stem cell (hESC)-based Assay (AID 2283784). Summed up:
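Viability endpoint: background-corrected CellTiter-Fluor RFU expressed relative to the 0.1% DMSO mean on each plate. Undifferentiated H9 cells were treated with daily re-dosing and media change, and loss of signal was fitted.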

Values joined by “and” are separate entries in the source; they are usually repeats but may differ in a detail not shown here. Equal entries are not always repeated. Results filed as inconclusive are left out. Active and inactive are the calls of the source. Rule for the calls: active = hit-call score of the fitted dose curve at least 0.9, where 1 is the maximum; inconclusive = response in the unintended direction; inactive = score below 0.9.

Sequence of AR (gene 367) (P10275 whole entry, looked up): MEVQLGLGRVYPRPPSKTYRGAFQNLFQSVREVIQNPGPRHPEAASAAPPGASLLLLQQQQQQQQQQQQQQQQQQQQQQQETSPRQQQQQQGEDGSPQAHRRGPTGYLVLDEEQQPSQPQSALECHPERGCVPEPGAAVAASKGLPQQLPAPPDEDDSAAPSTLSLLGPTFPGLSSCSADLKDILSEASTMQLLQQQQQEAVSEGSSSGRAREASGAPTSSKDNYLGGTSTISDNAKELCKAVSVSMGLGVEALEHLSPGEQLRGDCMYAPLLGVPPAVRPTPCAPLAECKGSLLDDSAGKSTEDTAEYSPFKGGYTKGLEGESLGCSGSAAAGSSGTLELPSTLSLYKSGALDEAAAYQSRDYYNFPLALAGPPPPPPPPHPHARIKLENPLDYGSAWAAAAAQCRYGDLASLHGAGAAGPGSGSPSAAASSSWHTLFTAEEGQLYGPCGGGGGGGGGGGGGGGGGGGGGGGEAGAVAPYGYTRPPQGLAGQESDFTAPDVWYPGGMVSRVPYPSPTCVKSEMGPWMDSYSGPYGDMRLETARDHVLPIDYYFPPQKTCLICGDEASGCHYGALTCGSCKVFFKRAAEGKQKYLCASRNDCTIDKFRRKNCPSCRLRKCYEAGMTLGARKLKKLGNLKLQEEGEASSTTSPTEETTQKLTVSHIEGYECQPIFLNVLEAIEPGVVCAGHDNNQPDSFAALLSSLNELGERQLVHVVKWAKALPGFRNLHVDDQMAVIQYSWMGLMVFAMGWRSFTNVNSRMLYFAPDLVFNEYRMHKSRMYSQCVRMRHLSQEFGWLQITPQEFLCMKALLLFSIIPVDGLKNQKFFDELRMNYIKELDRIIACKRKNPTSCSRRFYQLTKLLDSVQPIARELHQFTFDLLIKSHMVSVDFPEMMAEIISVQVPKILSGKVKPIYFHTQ
Sequence of Luciferin 4-monooxygenase (Photinus pyralis) (P08659 whole entry, looked up): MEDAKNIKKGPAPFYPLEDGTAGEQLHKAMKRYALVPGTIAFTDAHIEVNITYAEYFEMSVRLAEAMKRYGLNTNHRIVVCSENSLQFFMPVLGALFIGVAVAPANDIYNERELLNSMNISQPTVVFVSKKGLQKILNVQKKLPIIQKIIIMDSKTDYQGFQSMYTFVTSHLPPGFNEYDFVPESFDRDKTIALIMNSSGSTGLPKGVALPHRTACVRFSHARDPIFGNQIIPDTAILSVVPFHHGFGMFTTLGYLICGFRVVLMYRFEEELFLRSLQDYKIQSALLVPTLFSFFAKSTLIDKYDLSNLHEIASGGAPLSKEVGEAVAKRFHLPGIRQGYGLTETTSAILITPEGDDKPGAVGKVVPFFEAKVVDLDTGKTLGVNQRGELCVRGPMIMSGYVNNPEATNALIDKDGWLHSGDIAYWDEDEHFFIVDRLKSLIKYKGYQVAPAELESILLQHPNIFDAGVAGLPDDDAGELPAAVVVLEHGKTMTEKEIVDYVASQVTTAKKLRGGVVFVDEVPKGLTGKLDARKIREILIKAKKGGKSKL
Sequence of Estrogen receptor beta (Homo sapiens) (Q92731 whole entry, looked up, the tested form may be a part): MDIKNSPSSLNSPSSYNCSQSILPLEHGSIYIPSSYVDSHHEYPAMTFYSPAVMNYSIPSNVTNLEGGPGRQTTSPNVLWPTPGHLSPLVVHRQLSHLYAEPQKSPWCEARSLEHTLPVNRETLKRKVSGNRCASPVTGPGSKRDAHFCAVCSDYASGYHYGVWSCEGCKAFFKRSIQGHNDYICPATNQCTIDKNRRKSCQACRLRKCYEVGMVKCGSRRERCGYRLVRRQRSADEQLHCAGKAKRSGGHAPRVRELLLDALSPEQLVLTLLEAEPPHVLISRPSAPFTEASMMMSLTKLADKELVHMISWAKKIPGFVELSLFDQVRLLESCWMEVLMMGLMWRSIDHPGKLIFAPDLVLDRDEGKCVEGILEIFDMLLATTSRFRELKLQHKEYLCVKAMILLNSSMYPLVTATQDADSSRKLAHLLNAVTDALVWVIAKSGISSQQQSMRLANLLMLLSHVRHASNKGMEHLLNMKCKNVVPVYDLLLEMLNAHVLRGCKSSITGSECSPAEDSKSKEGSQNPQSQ

As usually defined, the AC50 is the midpoint of the concentration-response curve, whichever way the signal moves. With `CCCCN(CC)c1c([N+](=O)[O-])cc(C(F)(F)F)cc1[N+](=O)[O-]`, the AC50 in experiment [1] was 60.9 µM (active); in experiment [2] it was 43.8 µM (active).
In the case of `CCOP(=O)(NC(C)C)Oc1ccc(SC)c(C)c1` (stereo not drawn), in experiment [3], the compound was called inactive. The AC50 in experiment [1] was 9.92 µM (active); in experiment [2] it was 32.7 µM (active); in the experiment with AR (gene 367) [4], 40.5 µM (active).
As to `CC[C@H](C)[C@H]1O[C@]2(C=C[C@@H]1C)C[C@@H]1C[C@@H](C/C=C(\C)[C@@H](O[C@H]3C[C@H](OC)[C@@H](O[C@H]4C[C@H](OC)[C@@H](NC)[C@H](C)O4)[C@H](C)O3)[C@@H](C)/C=C/C=C3\CO[C@@H]4[C@H](O)C(C)=C[C@@H](C(=O)O1)[C@]34O)O2`, the AC50 in experiment [1] was 0.874 µM (active); in experiment [2] it was 1.34 µM (active); in [5], 1.82 µM (active).
Regarding `COP(=O)(OC)SCn1c(=O)oc2cc(Cl)cnc21`, the compound was classed as inactive (in experiment [3]; with AR (gene 367) [6]). Besides, the AC50 was 23.7 µM (active) in [1], 17.2 µM (active) in experiment [2], 76.2 µM (active) in experiment [5] and 21.7 µM (active) with AR (gene 367) [4].
For the compound `C#CCC1=C(C)C(OC(=O)C2C(C=C(C)C)C2(C)C)CC1=O` (stereo not drawn), the result in experiment [3], in experiment [9] and in experiment [10] was inactive. The AC50 is 25.3 µM (active) in [7]; 23.4 µM (active) in experiment [8]; 67.2 µM (active) in [1]; 49.8 µM (active) in experiment [2]; 49.8 µM (active) in [5].
As to `CCC(CC)Nc1c([N+](=O)[O-])cc(C)c(C)c1[N+](=O)[O-]`, the figures for the concentration at half-maximal activity (AC50) in [1], in [2] and in [5] were 64.5 µM (active), 50 µM (active) and 76.8 µM (active), respectively.
As to `CC(=NC#N)N(C)Cc1ccc(Cl)nc1`, the call in experiment [1], in [2] and in experiment [5] was inactive.
For the compound `CCc1cnc(C2=NC(C)(C(C)C)C(=O)N2)c(C(=O)O)c1` (stereo not drawn), the call in experiment [1] and in experiment [2] was inactive.
For `CN(C)[C@@H]1C(=O)C(C(N)=O)=C(O)[C@@]2(O)C(=O)C3=C(O)c4c(O)cccc4[C@@](C)(O)[C@H]3[C@H](O)[C@@H]12`, the AC50 in [3] is 714 nM (active) and 72.3 µM (active); in experiment [1], 50 µM (active); in experiment [2], 50 µM (active); in experiment [11], 50 µM (active).
As to `CCOP(=S)(OCC)Oc1ccc([N+](=O)[O-])cc1`, in experiment [3], the AC50 was 26.9 µM (active). The outcome in experiment [1], in experiment [2] and in experiment [5] was inactive.
Take `COP(=O)(OC)C(O)C(Cl)(Cl)Cl` (stereo not drawn): the result in experiment [1] was inactive. Also, the half-maximal activity concentration (AC50) in experiment [2] is 50 µM (active); in [5] it was 76.5 µM (active).
Regarding `CCCSP(=O)(OCC)Oc1ccc(Br)cc1Cl` (stereo not drawn), the result in [3], in [1] and in [2] was inactive. Further, in [5], the AC50 is 38.6 µM (active).
Turning to `CSC1=N[C@@](C)(c2ccccc2)C(=O)N1Nc1ccccc1`, the compound was called inactive in experiment [3]. In addition, the AC50 in experiment [1] was 31.6 µM (active); in experiment [2], 18.1 µM (active); in [11], 30.1 µM (active).
Consider `CCC(=NOC/C=C/Cl)C1=C(O)CC(C2CCOCC2)CC1=O` (stereo not drawn), for which the compound was called inactive in [3], in [1], in experiment [5] and in experiment [11].
Turning to `CCOP(=S)(Oc1cnc(C(C)(C)C)nc1)OC(C)C` (stereo not drawn), the concentration at half-maximal activity (AC50) was 61.8 µM (active) in experiment [3], 46.3 µM (active) in experiment [1], 50 µM (active) in experiment [2] and 81.4 µM (active) in experiment [5].
